IL-1B inflam inh: inhibitors of inflammasome signaling (IL-1 beta secretion). activity change, % at 57.5 µM. actives 4.7% (n = 360,000). THP-1 LPS/ATP IL-1B secretion, AlphaLISA, 16 h; hits give low values; in the data active = activity change below about -50%; inconclusive = mostly about -30% to -49%
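Secreted IL-1B measured by AlphaLISA bead assay after 16 h compound exposure of THP-1 cells; compounds (final up to 57.5 uM) added 1 h before LPS (250 ng/mL) and ATP (1.25 mM) stimulation; lower signal means less secretion.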
HT1080 IDH1KD tx: kills HT-1080 cells with IDH1 knockdown. HT-1080 IDH1 knockdown viability, ATP luminescence, 48 h. Potency, µM (top dose mostly 46.1 µM), without a hit: at the top dose activity, negative = toxicity, usual class: cytotoxic. actives 2% (n = 360,000). AID 686971;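 note: potency is the fitted concentration of half-maximal effect; 0% = DMSO wells and -100% = cell-free medium wells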
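Cytotoxicity counter-line: IDH1KD HT-1080, 48 h, CellTiter-Glo. Curves classed by r2, magnitude and activity.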
DT40 TDP1 CPT: DT40-hTDP1 cell growth loss with CPT | Potency, µM (highest dose often 46.2 µM), for the others: at the highest dose activity change, negative = growth inhibition, most hits filed as inhibitors | actives 12% (n = 420,000) | chicken DT40 Tdp1-/-;hTDP1 cells + 20 nM CPT, ATP luminescence, 48 h; note: potency is the fitted concentration of half-maximal effect; nearly all actives have a fitted effect of over 55% in size
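Chicken DT40 Tdp1-/- cells complemented with human TDP1, 400 cells/well, exposed to compounds plus 20 nM camptothecin for at least 48 h at 37 C; viability read as ATP content by CellTiter-Glo luminescence.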
DT40 TDP1 no CPT: qHTS for Inhibitors of human tyrosyl-DNA phosphodiesterase 1 (TDP1): qHTS in cells in absence of CPT | DT40 Tdp1-/- hTDP1 cells, no CPT, ATP luminescence, 48 h | Potency, µM (titrated, usually from 46.2 µM), inactives show top-dose activity change, negative = growth inhibition, actives largely listed as inhibitors | actives 15% (n = 420,000) | AID 686978, 2013; note: potency is the fitted concentration of half-maximal effect; nearly all actives have a fitted effect of over 55% in size
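Stably hTDP1-transfected Tdp1-null chicken DT40 cells were treated with library compounds minus camptothecin and grown for at least 48 hr at 37 °C, after which cellular ATP was quantified by luminescence.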
HT1080NT lethal: kills 2HG-producing HT-1080-NT fibrosarcoma cells | HT-1080-NT fibrosarcoma viability, CellTiter-Glo ATP luminescence, 48 h | Potency, µM (series often up to 46.1 µM), without a hit: top-dose activity, negative = less viability, actives largely listed as cytotoxic | actives 1.6% (n = 360,000) | AID 686970;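 note: NT is the 2HG producing partner of a matched IDH1 knockdown line; potency is the fitted concentration of half-maximal effect; 0% = DMSO-treated cells and -100% = media-only wells without cells; nearly all actives have a fitted effect of over 55% in size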
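Viability by CellTiter-Glo luminescence after 48 h compound exposure at 37C of HT-1080-NT cells (750/well, RPMI, 5% FBS). % activity scaled between DMSO wells and medium-only wells, then curve-fitted and categorized by curve class.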
An asterisk follows results filed as active; ? = inconclusive; nt = no result given; [ ] = remark or other dose. This is a sample that favours compounds with a hit; in the whole collection about 19% have one here. Unless noted, calls come from the whole dose curve; as a rule, active = well fitted curve in the direction sought with a large enough effect; inconclusive = small, poorly fitted or top-dose-only effect, or another doubt; inactive = no such curve, though single readings can be large; an effect the other way counts as inactive or inconclusive. Unless noted, % is set by controls: 0 for no effect and ±100 for the full control effect.

SMILES	IL-1B inflam inh	HT1080 IDH1KD tx	DT40 TDP1 CPT	DT40 TDP1 no CPT	HT1080NT lethal
O=C(CS(=O)(=O)c1ccccc1)N1CCc2ccccc21	-4.3	0.4%	19.9%	-9.2%	-1.0%
CC(=O)c1cc2c(cc1NC(=O)c1ccc(-n3nc(C)cc3C)cc1)OCO2	?	22.4%	?	?	2.3%
O=C(Nc1ccccn1)c1cc(-c2cccnc2)nc2ccc(Br)cc12	8.9	?	?	?	?
CCOc1ccc(S(=O)(=O)N2CCN(C(=O)c3cc(C4CC4)nn3-c3ccccc3)CC2)cc1	-24.7	-13.6%	20.6µM*	18.4µM*	-0.5%
Cc1ccc(S(=O)(=O)CCc2nnc(NC(=O)CCl)s2)cc1C	-100.4*	14.6µM*	14.6µM*	13µM*	?
O=C(NCc1ccco1)c1cc(-c2ccccc2)nn1CC1CC(c2cccc([N+](=O)[O-])c2)=NO1 (stereo not given)	-13.5	3.6%	?	?	2.9%
COc1ccc(C)cc1-n1c(-c2ccc(Cl)cc2)cc2c1CC(C)(C)CC2=O	nt	nt	?	14.6µM*	nt
Cn1cc(C(c2ccccc2)c2ccc(Cl)s2)c2ccccc21 (stereo not given)	nt	nt	-19.7%	-15.3%	nt
Cc1nnc(SCC(=O)c2c(N)n(C)c(=O)n(C)c2=O)n1Cc1ccccc1	-53.7*	-29.4%	-29.5%	-20.8%	-4.6%
Cn1c(=O)c2c(nc3n2CC(COc2ccc(Cl)cc2)O3)n(C)c1=O (stereo not given)	36.1	6.9%	?	-15.5%	3.9%
COc1ccc(/C=N/NC(=O)c2ccn[nH]2)cc1COc1ccc(Cl)cc1	62.7	?	?	?	?
CC(=O)c1ccc(N2CCN(C(=O)c3cc(-c4cccnc4)nc4ccc(Br)cc34)CC2)cc1	-10.7	1.9%	?	18.4µM*	-14.4%
Cc1ccc(S(=O)(=O)N2C[C@H]3C(=O)C[C@@H](c4ccccc4C)N(S(=O)(=O)c4ccc(C)cc4)[C@H]3C[C@H]2c2ccccc2)cc1	-18.0	15.6%	-24.0%	-26.7%	13.9%
COc1cc(OC)cc(C(=O)Nc2nc(-c3ccccc3)c(-c3ccccc3)o2)c1	0.9	?	7.31µM*	10.3µM*	?
O=S(=O)(c1c(Cl)cc(Br)cc1Cl)N1CCN(C(=S)NC2CC2)CC1	-84.6*	-5.8%	?	?	-9.8%
Cc1cccc2c1-c1sc(C(=O)N(C)c3cccc(C(F)(F)F)c3)cc1CO2	nt	nt	?	23.1µM*	nt
COc1ccc(S(N)(=O)=O)cc1C(=O)OCC(=O)N1CC(=O)Nc2ccccc21	24.2	3.6%	1.1%	0.0%	11.5%
CCC1=NN(C(=O)c2ccc(Br)cc2)C(O)(c2ccccc2)C1 (stereo not given)	-19.5	-28.7%	5.8µM*	6.51µM*	-0.2%
CNC(=O)/C(C#N)=c1\s/c(=C/C(=O)OC)c(=O)n1-c1ccccc1	2.9	13.5%	?	-29.8%	1.7%
O=C(Nc1nnc(-c2ccncc2)o1)c1ccc2ccccc2c1	31.4	-11.8%	8.2µM*	7.31µM*	-12.1%
Cc1ccc(-c2nc3ccccc3o2)cc1NC(=S)NC(=O)/C=C/c1ccco1	-2.1	?	2.91µM*	2.91µM*	?
O=C(COC(=O)C1CCCCC1C(=O)N1CCc2ccccc21)NCc1ccco1 (stereo not given)	-20.5	6.1%	-22.7%	?	4.0%
CC(=O)N1N=C(c2ccc(Br)cc2)CC1c1cn(C)c2ccccc12 (stereo not given)	12.3	-6.9%	?	?	-2.2%
COCc1cn(CC(C)n2c(=O)c3ccccc3n2Cc2cc(C(C)C)no2)nn1 (stereo not given)	8.3	9.2%	17.6%	2.9%	4.5%
O=C(NC(=O)c1cc([N+](=O)[O-])ccc1Cl)C1=C(N2CCCC2)COC1=O	-22.8	-1.7%	?	-18.1%	7.1%
SMILES	IL-1B inflam inh	HT1080 IDH1KD tx	DT40 TDP1 CPT	DT40 TDP1 no CPT	HT1080NT lethal
CC1CCC(C(C)C)C(OCC(O)CNC(C)(C)C)C1 (stereo not given)	-26.7	-1.8%	?	?	-18.7%
O=C(Cc1coc2cc3c(cc12)CCC3)OCC(=O)N1CCCC1=O	30.8	19.3%	2.0%	-4.1%	8.1%
COC(=O)c1ccc(OC(=O)CN2C(=O)c3ccccc3C2=O)cc1	15.1	0.3%	2.1%	-5.1%	8.1%
Cn1nc(C(C)(C)C)cc1C(=O)N1CCC(C)(C(=O)NS(=O)(=O)C2CC2)C1 (stereo not given)	5.3	4.4%	-19.3%	-15.9%	?
CCCC(=O)NCCc1nc2cc([N+](=O)[O-])ccc2n1C	5.8	8.4%	7.3%	-0.5%	-8.9%
COc1ccccc1N1CCN(C(C)C(=O)Nc2ccc(S(=O)(=O)N3CCOCC3)cc2)CC1 (stereo not given)	11.1	11.7%	?	13µM*	4.6%
CCCCN1C(=O)C(O)(CC(=O)c2ccc(CC)cc2)c2cc(Br)ccc21 (stereo not given)	nt	nt	?	18.4µM*	nt
CCCCc1nn2c(=O)cc(COC(=O)C(C)Oc3ccccc3)nc2s1 (stereo not given)	nt	nt	-4.4%	-3.7%	nt
OCCn1c(C(F)(F)F)nc2ccccc21	7.4	2.4%	-2.6%	-15.5%	-0.1%
CC(C)COc1ccc(/C(=N/O)c2ccccc2)cc1	-78.9*	0.6%[9.24 µM]	-22.3%	?	?
COc1cc(C(=O)c2ccc3c(c2)OCO3)cc(OC)c1OC	23.0	2.59µM*	2.59µM*	5.17µM*	?
COc1ccc2nc3c(cc2c1)c(NC(=O)c1cccs1)nn3CC(C)C	-50.7*	13µM*	?	?	?
Cn1c(O)c(N=NC(=O)c2ccccc2O)c2ccccc21	-1.6	?	13µM*	16.4µM*	-8.2%
CN(Cc1cccc(F)c1)C(=O)CN1CCN(S(=O)(=O)c2ccc3c(c2)OCCCO3)CC1	?	-3.3%	-21.1%	0.5%	5.8%

From PubChem BioAssay
